Bioassay records from PubChem BioAssay.
TDP1 cell CPT: DT40-hTDP1 cell growth loss with CPT | chicken DT40 Tdp1-/-;hTDP1 cells + 20 nM CPT, ATP luminescence, 48 h | Potency, µM (doses to about 46.2 µM), for the others: at the highest dose activity change, negative = growth inhibition, hits mostly inhibitors | actives 12% (n = 420,000); also: potency is read from the fitted curve at half-maximal effect; nearly all actives have a fitted effect of over 55% in size
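Chicken DT40 Tdp1-/- cells complemented with human TDP1, 400 cells/well, exposed to compounds plus 20 nM camptothecin for at least 48 h at 37 C; viability read as ATP content by CellTiter-Glo luminescence.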
HT1080NT lethal: kills 2HG-producing HT-1080-NT fibrosarcoma cells | HT-1080-NT fibrosarcoma viability, CellTiter-Glo ATP luminescence, 48 h | Potency, µM (series often up to 46.1 µM), without a hit: at the top dose activity, negative = less viability, hits mostly cytotoxic | actives 1.6% (n = 360,000);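 also: NT is the 2HG producing partner of a matched IDH1 knockdown line; potency is read from the fitted curve at half-maximal effect; 0% = DMSO-treated cells and -100% = media-only wells without cells; nearly all actives have a fitted effect of over 55% in size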
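Luminescent CellTiter-Glo readout after 48 hours of compound exposure at 37 degrees C defined viability of HT-1080-NT cells. Activity was normalized to DMSO wells and cell-free media wells; concentration-response curves were fitted and assigned curve classes.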
IL-1B inflam inh: inhibitors of inflammasome signaling (IL-1 beta secretion) | THP-1 LPS/ATP IL-1B secretion, AlphaLISA, 16 h; hits give low values | activity change, % at 57.5 µM | actives 4.7% (n = 360,000) | AID 743279; in the data active = activity change below about -50%; inconclusive = mostly about -30% to -49%
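Secreted IL-1B measured by AlphaLISA bead assay after 16 h compound exposure of THP-1 cells; compounds (final up to 57.5 uM) added 1 h before LPS (250 ng/mL) and ATP (1.25 mM) stimulation; lower signal means less secretion.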
12-LOX inh: inhibitors of human 12S-lipoxygenase ALOX12; P18054; purified 12hLO, xylenol orange hydroperoxide absorbance; Potency, µM (series often up to 108 µM), without a hit: at the highest dose activity change, negative = inhibition, usual class: inhibitors; actives 1.1% (n = 580,000); also: potency is read from the fitted curve at half-maximal effect
Target sequence (P18054 whole entry, looked up): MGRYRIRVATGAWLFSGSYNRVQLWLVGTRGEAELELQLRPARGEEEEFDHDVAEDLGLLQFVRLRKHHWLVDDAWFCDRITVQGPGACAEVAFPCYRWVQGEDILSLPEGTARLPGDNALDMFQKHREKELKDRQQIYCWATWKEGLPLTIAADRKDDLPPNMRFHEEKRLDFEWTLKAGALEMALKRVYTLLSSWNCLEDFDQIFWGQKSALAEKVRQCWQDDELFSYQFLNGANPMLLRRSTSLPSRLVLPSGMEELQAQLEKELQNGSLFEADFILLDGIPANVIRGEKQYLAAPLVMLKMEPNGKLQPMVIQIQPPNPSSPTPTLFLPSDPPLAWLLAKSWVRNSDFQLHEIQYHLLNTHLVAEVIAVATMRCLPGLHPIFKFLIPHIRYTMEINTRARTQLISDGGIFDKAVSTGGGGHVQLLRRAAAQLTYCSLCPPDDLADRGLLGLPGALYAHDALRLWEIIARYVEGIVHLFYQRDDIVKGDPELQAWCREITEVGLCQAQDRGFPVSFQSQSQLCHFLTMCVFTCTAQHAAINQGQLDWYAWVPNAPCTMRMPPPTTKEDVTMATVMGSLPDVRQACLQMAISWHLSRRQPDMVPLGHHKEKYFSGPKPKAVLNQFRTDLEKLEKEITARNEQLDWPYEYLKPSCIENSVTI
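Hydroperoxide product was detected by ferrous iron/xylenol orange as the 573 to 405 nm absorbance ratio. Arachidonic acid at 40 uM (final) was turned over for 30 min at room temperature by 150 nM human 12hLO, pH 7.0 Hepes buffer, after 15 min compound preincubation.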
HT1080 IDH1KD tx: HT-1080 IDH1 knockdown cell toxicity (counter line); HT-1080 IDH1 knockdown viability, ATP luminescence, 48 h; actives 2% (n = 360,000); Potency, µM (titrated, usually from 46.1 µM), inactives show top-dose activity, negative = toxicity, hits mostly cytotoxic;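 also: potency is read from the fitted curve at half-maximal effect; 0% = DMSO wells and -100% = cell-free medium wells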
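After a 2 h attachment period, IDH1KD HT-1080 cells took pin-transferred compound for 48 h at 37 °C; ATP-based luminescence after 10 min room-temperature reagent incubation reported viability.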
DT40 TDP1 no CPT: qHTS for Inhibitors of human tyrosyl-DNA phosphodiesterase 1 (TDP1): qHTS in cells in absence of CPT; actives 15% (n = 420,000); DT40 Tdp1-/- hTDP1 cells, no CPT, ATP luminescence, 48 h; AID 686978, 2013; Potency, µM (titrated, usually from 46.2 µM), for inactives: at the highest dose activity change, negative = growth inhibition, actives largely listed as inhibitors; also: potency is read from the fitted curve at half-maximal effect; nearly all actives have a fitted effect of over 55% in size
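Compound effects on proliferation are scored in DT40 Tdp1-/-;hTDP1 cells in the absence of CPT. ATP levels (CellTiter-Glo luminescence) are recorded after a ≥48 hr, 37 °C incubation.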
Numbers without * were called inactive; u = inconclusive; x = no result shown; [ ] = another dose, or the depositor's remark. The sample as a whole holds a higher share of hits than the screen did. Unless noted, calls follow the shape of the dose curve; as a rule, active = well fitted curve in the direction sought with a large enough effect; inconclusive = small, poorly fitted or top-dose-only effect, or another doubt; inactive = no such curve, though single readings can be large; an effect the other way counts as inactive or inconclusive. Unless noted, % is scaled to controls: 0 for no effect and ±100 for the full control effect.

SMILES | TDP1 cell CPT | HT1080NT lethal | IL-1B inflam inh | 12-LOX inh | HT1080 IDH1KD tx | DT40 TDP1 no CPT
c1ccc2c(c1)OCCOCCOCCOCCOCCOc1ccccc1OCCOCCOCCO2 | 8.2µM* | u | -73* | -2% | u | 15µM*
COCC(=O)N1CCCCCCNC(=O)[C@@H]2CCCC[C@@H]21 | x | x | x | 4% | x | x
CCN(CC)CCNC(=O)c1[nH]c2ccc(OCc3ccccc3)cc2c1C | u | u | -95* | u | u | u
c1ccc(N2CCN(c3nccn4ccnc34)CC2)nc1 | u | -3% | -4 | 9% | -7% | -25%
CC1=NOC(=O)/C1=C\c1ccc(-c2cc(Cl)ccc2Cl)o1 | u | -21% | -55* | 2.2µM* | -23% | u
O=C(Nc1ccc2oc(-c3cccnc3)nc2c1)c1cc([N+](=O)[O-])ccc1Cl | x | x | x | -35% | x | x
COc1ccc(-c2nc3scc(CCNS(=O)(=O)c4ccc(F)cc4C)n3n2)cc1 | 16µM* | x | x | -6% | x | 16µM*
CCN1C(=O)COc2ccc(NC(=O)c3cc(=O)c4cc(C)ccc4o3)cc21 | x | x | x | 8% | x | x
COc1ccccc1CNC(=O)COC(=O)c1cccnc1SCC(=O)NCc1ccccc1OC | u | 1% | 15 | -24% | -6% | u
CCc1ccccc1NC(=O)CN(c1ccc(C)c(C)c1)S(=O)(=O)c1ccsc1C(=O)OC | x | x | x | -4% | x | x
Cc1[nH]cnc1CSCCn1ccnc1-c1nccn1C | x | x | x | 126% | x | x
Nc1nonc1OCCN1CCN(c2ccc([N+](=O)[O-])c3cccnc23)CC1 | 23µM* | -13% | 4 | 162% | -9% | u
COC[C@@H]1CCCN1c1ccc2c(c1)O[C@@H](COCc1ccccc1)CN([C@@H](C)c1ccccc1)S2(=O)=O | 9.2µM* | -2% | 41 | 15% | -1% | 12µM*
COc1cccc(N2CCN(C(=O)CC(NC(=O)c3ccccc3)c3ccccc3)CC2)c1 (stereo not drawn) | -20% | 5% | -11 | -12% | -2% | -30%
COc1ccc([C@H]2N[C@]3(CCCN(CC4CCCCC4)C3=O)[C@H]3C(=O)N(Cc4ccccc4)C(=O)[C@@H]23)cc1 | u | -3% | -7 | u | 1% | 21µM*
CCOc1ccc(NC(=O)CCn2cnc3onc(-c4ccc(F)cc4)c3c2=O)cc1 | -18% | x | x | u | x | -20%
OCCOCCn1c(C2CCCN2c2nc(-c3ccc(F)cc3)cs2)nc2cc(Cl)c(Cl)cc21 (stereo not drawn) | u | u | -54* | -5% | u | 21µM*
CCCNC(=O)Nc1cccc(C(=O)NC)c1C | x | x | x | 0% | x | x
CN1Cc2c(cc(N3CCOCC3)nc2-c2cccc(C(F)(F)F)c2)C1=O | x | x | x | 3%[176 µM] | x | x
N#CCCN1CCN(S(=O)(=O)c2ccc(S(=O)(=O)N3CCOCC3)cc2)CC1 | 11% | 2% | -12 | 338% | 7% | -1%
CC(=O)Nc1ccc2c(c1)[nH]c(=O)c1ccccc12 | 0.82µM* | 5% | -14 | -5% | -1% | u
COc1ccc(-c2nc3cc(C)ccc3cc2CN2CCN(C)C(=O)C2)cc1OC | x | x | x | 45% | x | x
FC(F)Oc1ccc(N=C2SCC3CCCCN23)cc1 (stereo not drawn) | u | -8% | -17 | -5% | -1% | 23µM*
CS(=O)(=O)c1cccc(OCCCN2CCC(C(O)(c3ccccc3)c3ccccc3)CC2)c1 | x | x | x | -23% | x | x
O=C(C(=O)c1cc(Br)ccc1O)c1cc(Br)ccc1O | u | 3.7µM* | -84* | u | 2.9µM* | 23µM*
SMILES | TDP1 cell CPT | HT1080NT lethal | IL-1B inflam inh | 12-LOX inh | HT1080 IDH1KD tx | DT40 TDP1 no CPT
CCC(C)CCN1C(Nc2ccccc2)=NC[C@@H]1Cc1ccccc1 (stereo partly drawn) | 21µM* | u | u | 1% | -17% | 16µM*
COc1cccc(-c2ccc3ncnc(N4CCOCC4)c3c2)c1 | 15µM* | x | x | 0% | x | 26µM*
COC(=O)c1c(NC(=O)c2ccccc2)sc(C(=O)c2ccccc2)c1C | 16µM* | u | 20 | 484% | u | 15µM*
Cc1ccc(S(=O)(=O)NCc2ccc(N3CCN(C(=O)OC(C)(C)C)CC3)cc2)cc1 | 13µM* | 4% | 21 | 0% | -1% | 16µM*
Cc1ccsc1/C=C1\SC(N2CC(C)OC(C)C2)=NC1=O (stereo not drawn) | u | -1% | 0 | -22% | -1% | 15µM*
CCc1ccc(NC(=O)c2ccc3c(Cl)c4c(nc3c2)CCCC4)cc1 | x | x | x | 7% | x | x
COCCCNC(=O)N1CCCCCCN(C)C(=O)[C@@H]2CCC[C@@H]21 | x | x | x | 16% | x | x
Cc1ccc(S(=O)(=O)NCC(Nc2cccc(Cl)c2)c2ccccc2)cc1 (stereo not drawn) | 18µM* | x | x | u | x | u
O=[N+]([O-])c1cccc(/C=N/Nc2cc(Cl)nc(-c3ccccc3)n2)c1 | u | 6% | -77* | -16% | 4% | 21µM*
COc1ccc(C(C(=O)NC2CCCC2)N(C(=O)c2snc(-c3ccc(F)cc3)c2N)c2cccc(F)c2)cc1 (stereo not drawn) | 6.5µM* | -2% | 40 | -16% | 0% | 7.3µM*
CCC(C)c1ccc(S(=O)(=O)N2CCN(C(C)C(=O)NC3CCCC3)CC2)cc1 (stereo not drawn) | 15µM* | -1% | -10 | -9% | -6% | u
Cc1c(O)ccc2c3c(c(=O)oc12)CCC(C)C3 (stereo not drawn) | 23µM* | -20% | 7 | 0% | -14% | 12µM*
CCOC(=O)c1cc2c(=O)n3cccc(C)c3nc2n(Cc2ccco2)c1=NC(=O)c1ccccc1 | 29µM* | 4% | 15 | u | 9% | u
Cc1cc(C)nc(SC(C(=O)c2ccccc2)c2ccccc2)n1 (stereo not drawn) | x | x | x | -7% | x | x
Cc1ccc(NC(=O)N/C=C/c2ccco2)cc1 | u | 1% | 0 | u | -16% | -14%
COc1cccc(-c2ocnc2C(=O)Nc2ccc(C(C)C)cc2)c1 | x | x | x | -21% | x | x
Nn1c(SCC(=O)NCCc2ccccc2)nnc1-c1ccco1 | x | x | x | 25% | x | x
Cc1ccc(C)c(C(=O)CCC(=O)NNC(=O)Cn2nc(C)cc2C)c1 | u | 10% | 21 | 1% | 10% | 2.1µM*
C=CCOC(=O)C(=O)/C=C/c1ccc2c(c1)Cc1ccccc1-2 | u | -6% | -14 | 14µM* | 0% | u
O=C(Cc1ccc2c(c1)OCO2)OCc1ccc2c(c1)OCO2 | x | x | x | -31% | x | x
O=C(c1ncn[nH]1)N1CCN(Cc2cn(-c3ccccc3)nn2)CC1 | x | x | x | 13% | x | x
O=C(Nc1ccccc1F)N1CC2CCC(C1)N2Cc1cccc(-c2cccs2)c1 | x | x | x | 12%[6.33 µM] | x | x
